# Test results published in PubChem BioAssay (Tox21).
# A number with no mark means an inactive call. Results filed as inconclusive are left out. A call without a number means that no potency is given here. The source made the active and inactive calls. Unless noted, calls follow the shape of the dose curve; as a rule, active = well fitted curve in the direction sought with a large enough effect in the repeat runs; inconclusive = weak or mixed curves; inactive = no such curve, though single readings can be large; an effect the other way counts as inactive or inconclusive.
# Experiments:
# [1] = biological target: Thyrotropin receptor (Homo sapiens) (UniProt P16473); assay: qHTS assay to identify small molecule antagonists of the thyroid stimulating hormone receptor (TSHR) signaling pathway (AID 1259385; calls by dose curve; also: nearly all actives have a fitted effect of over 20% in size)
# Chain of Thyrotropin receptor (Homo sapiens) (P16473 whole entry, looked up): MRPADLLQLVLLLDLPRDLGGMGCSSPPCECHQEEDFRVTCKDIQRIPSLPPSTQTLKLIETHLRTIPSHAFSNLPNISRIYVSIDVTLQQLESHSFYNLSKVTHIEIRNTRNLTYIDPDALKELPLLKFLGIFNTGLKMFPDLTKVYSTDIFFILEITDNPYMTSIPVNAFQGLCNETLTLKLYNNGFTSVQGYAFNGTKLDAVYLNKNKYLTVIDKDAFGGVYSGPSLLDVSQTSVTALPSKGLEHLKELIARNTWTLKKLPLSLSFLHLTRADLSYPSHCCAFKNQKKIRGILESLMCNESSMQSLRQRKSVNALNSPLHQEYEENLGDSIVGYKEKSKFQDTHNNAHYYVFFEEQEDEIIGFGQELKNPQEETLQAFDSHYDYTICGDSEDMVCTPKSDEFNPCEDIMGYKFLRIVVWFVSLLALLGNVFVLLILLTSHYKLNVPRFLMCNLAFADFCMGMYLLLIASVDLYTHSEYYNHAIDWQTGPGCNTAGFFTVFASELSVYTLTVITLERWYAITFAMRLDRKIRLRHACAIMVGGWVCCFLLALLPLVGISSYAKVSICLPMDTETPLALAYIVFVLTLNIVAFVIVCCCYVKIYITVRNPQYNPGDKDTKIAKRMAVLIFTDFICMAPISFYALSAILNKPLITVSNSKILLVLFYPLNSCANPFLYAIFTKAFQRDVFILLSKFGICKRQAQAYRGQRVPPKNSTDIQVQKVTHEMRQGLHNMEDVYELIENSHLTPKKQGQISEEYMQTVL
# Procedure, shortened: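 TSHR-HEK293 cells (800/well) plated 18 h, then compounds with Ro20-1724 and TSH at 1.5 ng/mL final, 30 min at room temperature. cAMP quantified by HTRF (cAMP-d2/anti-cAMP-cryptate, 1 h); 15 concentrations in triplicate.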
# [2] = qHTS assay to identify small molecule agonists of the estrogen receptor alpha (ER-alpha) signaling pathway in the presence of an antagonist - cell viability counter screen (AID 1259386);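 also: cells exposed to compounds for 22 h at 37 °C before the viability read; nearly all actives have a fitted effect of over 30% in size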; also: potency is read from the fitted curve at half-maximal effect
# Procedure, shortened: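 The test measures whether compounds kill ER-alpha reporter cells (VM7Luc4E2) under antagonist co-treatment (ICI-182,780, 10.0nM). Fluorescence from CellTiter-Fluor is read after a 22hr exposure.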
# [3] = biological target: Progesterone receptor (Homo sapiens) (UniProt P06401); assay: qHTS assay to identify small molecule agonists of the progesterone receptor (PR) signaling pathway (AID 1346784; calls by dose curve; also: nearly all actives have a fitted effect of over 30% in size)
# Chain of Progesterone receptor (Homo sapiens) (P06401 whole entry, looked up): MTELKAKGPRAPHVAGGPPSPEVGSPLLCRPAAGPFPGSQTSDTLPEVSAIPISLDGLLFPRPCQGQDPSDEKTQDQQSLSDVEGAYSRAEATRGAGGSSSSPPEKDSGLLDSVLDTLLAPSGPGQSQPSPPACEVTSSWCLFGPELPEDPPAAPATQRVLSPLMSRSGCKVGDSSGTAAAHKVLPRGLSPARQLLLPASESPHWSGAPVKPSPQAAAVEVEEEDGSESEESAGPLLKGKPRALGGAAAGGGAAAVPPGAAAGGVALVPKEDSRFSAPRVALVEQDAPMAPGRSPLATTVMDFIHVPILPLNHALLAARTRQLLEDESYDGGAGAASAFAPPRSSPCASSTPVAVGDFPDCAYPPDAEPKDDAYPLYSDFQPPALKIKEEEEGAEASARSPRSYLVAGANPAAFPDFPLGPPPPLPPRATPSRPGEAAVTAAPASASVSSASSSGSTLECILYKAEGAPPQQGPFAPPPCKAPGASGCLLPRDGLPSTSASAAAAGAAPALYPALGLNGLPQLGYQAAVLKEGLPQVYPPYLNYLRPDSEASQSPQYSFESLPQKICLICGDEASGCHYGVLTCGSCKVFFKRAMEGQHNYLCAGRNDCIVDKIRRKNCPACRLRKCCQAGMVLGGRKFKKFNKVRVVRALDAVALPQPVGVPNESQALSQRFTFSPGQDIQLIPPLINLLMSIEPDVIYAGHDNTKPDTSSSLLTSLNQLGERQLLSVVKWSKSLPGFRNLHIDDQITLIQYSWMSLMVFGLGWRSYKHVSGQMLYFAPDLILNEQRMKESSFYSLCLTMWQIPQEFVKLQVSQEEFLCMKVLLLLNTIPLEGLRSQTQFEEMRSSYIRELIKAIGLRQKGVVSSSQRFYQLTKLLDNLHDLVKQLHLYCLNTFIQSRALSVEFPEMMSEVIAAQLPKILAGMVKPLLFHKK
# Procedure, shortened: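 Agonist mode, quantitative HTS format in a HEK 293T line expressing a UAS-controlled beta-lactamase reporter; 16 hr compound exposure at 37C in 2% charcoal-stripped FBS, then LiveBLAzer B/G FRET fluorescence.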
# [4] = biological target: Progesterone receptor (Homo sapiens) (UniProt P06401); assay: qHTS assay to identify small molecule antagonists of the progesterone receptor (PR) signaling pathway (AID 1346795; active = well fitted inhibition curve with a large enough effect in the signal ratio in the repeat runs, not every such curve was filed as active; the % refers to the signal ratio; also: potency is read from the fitted curve at half-maximal effect)
# Procedure, shortened: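 HEK293T PR-UAS-bla reporter cells in charcoal-stripped serum (2%) received compound after a 6 hr settling period, followed by R5020 agonist at 1 nM final; 16 hr incubation preceded the FRET substrate step and fluorescence measurement.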
# [5] = qHTS assay to identify small molecule antagonists of the progesterone receptor (PR) signaling pathway - cell viability counter screen (AID 1346798); also: series mostly up to about 92 µM; nearly all actives have a fitted effect of over 50% in size
# Procedure, shortened: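 Same-well multiplex: after 16 hr at 37C with compound and R5020 stimulation, HEK293T cells carrying a UAS-bla reporter received LiveBLAzer substrate (2 hr RT), then CellTiter-Glo (30 min RT) for luminescent viability.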
# [6] = qHTS assay to identify small molecule agonists of the progesterone receptor (PR) signaling pathway - cell viability counter screen (AID 1346799; calls by dose curve; also: nearly all actives have a fitted effect of over 45% in size)
# Procedure, shortened: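 Counter screen for cytotoxicity: compound-treated PR-UAS-bla HEK293T cells (16 hr, 37C, 5% CO2) were assayed with CellTiter-Glo, luminescence measured after 30 min at room temperature.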
# [7] = qHTS assay to identify small molecule antagonists of the TGF-beta/Smad signaling pathway - cell viability counter screen (AID 1346824); also: nearly all actives have a fitted effect of over 50% in size
# Procedure, shortened: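 SBE-bla HEK 293T cells, incubated overnight, then compound plus 0.25 ng/mL TGF-beta1 (stock added) for 5 hr at 37 C. Viability was read in the same wells by CellTiter-Glo luminescence after 30 min at room temperature.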
# [8] = qHTS assay to identify small molecule agonists of the TGF-beta/Smad signaling pathway - cell viability counter screen (AID 1346829); also: top concentration of the series differs between compounds; nearly all actives have a fitted effect of over 45% in size
# Procedure, shortened: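 After overnight seating at 37 C and 5% CO2, reporter cells got compounds for 5 hr and FRET substrate for 2 hr; cell viability then came from CellTiter-Glo luminescence.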
# [9] = qHTS assay to identify small molecule agonists of the TGF-beta/Smad signaling pathway (AID 1346859; active = well fitted activation curve with a large enough effect in the signal ratio in the repeat runs, not every such curve was filed as active; the % refers to the signal ratio; also: series mostly up to about 77 µM)
# Procedure, shortened: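 Smad-responsive beta-lactamase reporter cells (HEK 293T) received compounds from DMSO stocks after overnight attachment, were incubated 5 hr, then treated 2 hr with FRET substrate before dual-emission fluorescence measurement (405 nm excitation).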
# [10] = biological target: Thyrotropin-releasing hormone receptor (Homo sapiens) (UniProt P34981); assay: qHTS assay to identify small molecule antagonists of the thyrotropin-releasing hormone receptor (TRHR) signaling pathway (AID 1346877; active = well fitted inhibition curve with a large enough effect in the repeat runs, not every such curve was filed as active; also: series mostly up to about 51 µM)
# Chain of Thyrotropin-releasing hormone receptor (Homo sapiens) (P34981 whole entry, looked up): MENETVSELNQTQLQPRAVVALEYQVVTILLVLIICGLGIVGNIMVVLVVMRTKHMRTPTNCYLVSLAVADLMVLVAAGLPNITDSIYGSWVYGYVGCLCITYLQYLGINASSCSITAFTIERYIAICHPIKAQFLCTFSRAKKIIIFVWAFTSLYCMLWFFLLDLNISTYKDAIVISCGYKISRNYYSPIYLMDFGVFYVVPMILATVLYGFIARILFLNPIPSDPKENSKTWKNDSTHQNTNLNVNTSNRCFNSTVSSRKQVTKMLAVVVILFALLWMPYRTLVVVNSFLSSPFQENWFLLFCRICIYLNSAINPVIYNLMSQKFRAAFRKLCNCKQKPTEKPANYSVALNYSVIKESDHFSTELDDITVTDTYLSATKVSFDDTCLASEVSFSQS
# Procedure, shortened: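 Overnight-plated (18 h, 37 °C) HEK293 cells expressing TRHR were dye-loaded 2 h, treated with compound, then stimulated with TRH at 1 nM final. Fluorescence intensity was captured every second for 3 min.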
# [11] = biological target: Thyrotropin-releasing hormone receptor (Homo sapiens) (UniProt P34981); assay: qHTS assay to identify small molecule agonists of the thyrotropin-releasing hormone receptor (TRHR) signaling pathway (AID 1346891; calls by dose curve;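 also: HEK293 cells expressing TRHR with calcium dye readout; series mostly up to about 58 µM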)
# Procedure, shortened: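 Agonist-mode calcium mobilisation screen: TRHR-transfected HEK293 cells cultured overnight (18 h), dye-loaded for 2 h at 37 °C, exposed to compounds, and monitored by fluorescence for 3 min.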
# [12] = Human pregnane X receptor (PXR) small molecule agonists, qHTS cell viability counter screen (AID 1346977); also: nearly all actives have a fitted effect of over 50% in size
# Procedure, shortened: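 Measures live-cell protease fluorescence (CellTiter-Fluor) in PXR-Luc HepG2 cells treated 24hr with compounds at 37C. Cells had 5hr to attach before pin transfer of DMSO solutions.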
# [13] = Caspase-3/7 induction in HepG2 cells by small molecules, qHTS assay (AID 1346978); also: nearly all actives have a fitted effect of over 15% in size
# Procedure, shortened: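 Wild-type HepG2 cells, 2,000/well, settled 5 hr at 37 C and 5% CO2, then compound-treated for 17 hr; caspase-3/7 activity read by luminescent Caspase-Glo 3/7 after 30 min at room temperature.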
# [14] = Caspase-3/7 induction in CHO-K1 cells by small molecules, qHTS cell viability counter screen (AID 1346979); also: nearly all actives have a fitted effect of over 35% in size; also: potency is read from the fitted curve at half-maximal effect
# Procedure, shortened: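 In the same wells as the caspase read, viability of compound-treated wild-type CHO-K1 cells was assessed using CellTiter-Fluor, added after 16hr at 37C and measured by fluorescence following 1hr further incubation.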
# [15] = Caspase-3/7 induction in CHO-K1 cells by small molecules, qHTS assay (AID 1346980); also: nearly all actives have a fitted effect of over 15% in size
# Procedure, shortened: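 Wild-type CHO-K1 cells exposed to compounds for 17hr at 37 C, 5% CO2. Caspase-3/7 activity then measured by Caspase-Glo 3/7 luminescence after 30min at room temperature.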
# [16] = Caspase-3/7 induction in HepG2 cells by small molecules, qHTS cell viability counter screen (AID 1346981); also: nearly all actives have a fitted effect of over 30% in size; also: potency is read from the fitted curve at half-maximal effect
# Procedure, shortened: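 Treatment of HepG2 cells with DMSO-delivered compounds ran 16 hr at 37 C following a 5-hr pre-incubation of 2,000 cells/well. CellTiter-Fluor fluorescence, read after 1 hr, served as the viability measure in a qHTS format.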
# [17] = biological target: Nuclear receptor subfamily 1 group I member 2 (Homo sapiens) (UniProt O75469); assay: Human pregnane X receptor (PXR) small molecule agonists, qHTS assay (AID 1346982); also: nearly all actives have a fitted effect of over 35% in size; also: potency is read from the fitted curve at half-maximal effect
# Chain of Nuclear receptor subfamily 1 group I member 2 (Homo sapiens) (O75469 whole entry, looked up): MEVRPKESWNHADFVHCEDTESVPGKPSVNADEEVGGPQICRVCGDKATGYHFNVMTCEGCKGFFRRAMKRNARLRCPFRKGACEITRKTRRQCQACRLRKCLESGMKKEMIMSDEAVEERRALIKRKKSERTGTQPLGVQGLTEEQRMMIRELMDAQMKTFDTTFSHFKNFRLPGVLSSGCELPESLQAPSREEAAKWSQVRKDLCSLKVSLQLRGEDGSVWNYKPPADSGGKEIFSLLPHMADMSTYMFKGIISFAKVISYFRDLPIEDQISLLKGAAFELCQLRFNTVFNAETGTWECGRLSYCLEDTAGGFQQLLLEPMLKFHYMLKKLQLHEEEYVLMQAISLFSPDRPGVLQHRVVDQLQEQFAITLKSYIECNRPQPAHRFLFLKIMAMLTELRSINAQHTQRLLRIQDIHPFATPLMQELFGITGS
# Procedure, shortened: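 Stable HepG2 line reporting PXR-mediated CYP3A4 expression via luciferase. Treatment: 24 hr with compounds in DMSO at 37 C. Detection: ONE-Glo luminescence.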
# [18] = biological target: Nuclear receptor subfamily 1 group I member 2 (Rattus norvegicus) (UniProt Q9R1A7); assay: Rat pregnane X receptor (rPXR) activation by small molecules, qHTS assay (AID 1346983); settings: rPXR luciferase reporter cells, One-Glo luminescence, 24 h; max activation: active compounds read high; also: nearly all actives have a fitted effect of over 20% in size
# Chain of Nuclear receptor subfamily 1 group I member 2 (Rattus norvegicus) (Q9R1A7 whole entry, looked up): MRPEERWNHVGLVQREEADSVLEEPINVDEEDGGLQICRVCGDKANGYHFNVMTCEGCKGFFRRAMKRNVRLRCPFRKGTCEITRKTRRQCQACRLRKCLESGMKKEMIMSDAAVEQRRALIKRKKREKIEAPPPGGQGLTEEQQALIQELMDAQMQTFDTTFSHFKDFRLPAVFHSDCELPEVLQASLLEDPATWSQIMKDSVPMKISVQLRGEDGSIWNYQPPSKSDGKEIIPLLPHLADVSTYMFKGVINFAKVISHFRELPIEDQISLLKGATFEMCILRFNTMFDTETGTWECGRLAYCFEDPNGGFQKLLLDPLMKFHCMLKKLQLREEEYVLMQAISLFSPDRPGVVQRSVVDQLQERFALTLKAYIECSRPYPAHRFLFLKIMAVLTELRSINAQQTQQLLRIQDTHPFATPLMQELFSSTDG
# Procedure, shortened: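 Cell-based rPXR activation assay: rPXR cells, 2,000 per well, rested 5hr at 37 C, then exposed to compounds in DMSO for 24 hr at 37 C. Luciferase activity read by One-Glo luminescence after 30 min at room temperature.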
# [19] = biological target: Nuclear receptor subfamily 1 group I member 2 (Homo sapiens) (UniProt O75469); assay: CYP3A4 induction through human pregnane X receptor (PXR) by small molecules, qHTS assay (AID 1346984); also: nearly all actives have a fitted effect of over 40% in size
# Procedure, shortened: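 After 24 h at 37C with compound, DPX-2 cells (HepG2, co-transfected PXR response element and CYP3A4 promoter-luciferase) got 3uM final P450-Glo Luciferin-IPA for 3 h; One-Glo luminescence followed.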
# [20] = biological target: Nuclear receptor subfamily 1 group I member 2 (Homo sapiens) (UniProt O75469); assay: Human pregnane X receptor (PXR) activation by small molecules, qHTS assay (AID 1346985); also: nearly all actives have a fitted effect of over 40% in size
# Procedure, shortened: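 DPX-2 cells (HepG2 co-transfected with a PXR response element and a CYP3A4-promoter luciferase construct) were seeded at 2,000 per well, rested 5 hr at 37C, then exposed to DMSO-dissolved compounds for 24 hr. Activation was read as luciferase luminescence.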
Compound,Potency [1],Potency [2],Potency [3],Potency [4],Potency [5],Potency [6],outcome [7],outcome [8],outcome [9],outcome [10],Potency [11],Potency [12],Potency [13],Potency [14],outcome [15],Potency [16],Potency [17],max activation [18] [%],Potency [19],Potency [20]
Cc1ccc(C)c(N)c1,inactive,inactive,inactive,inactive,inactive,inactive,inactive,inactive,inactive,inactive,inactive,inactive,inactive,inactive,inactive,inactive,inactive,–,–,–
COc1cc(Cl)ccc1Cl,inactive,inactive,inactive,inactive,inactive,inactive,inactive,inactive,inactive,inactive,inactive,inactive,inactive,inactive,inactive,inactive,inactive,–,–,–
CCOC(=O)[C@H](CCc1ccccc1)N[C@@H](C)C(=O)N1Cc2cc(OC)c(OC)cc2C[C@H]1C(=O)O,inactive,inactive,inactive,inactive,inactive,inactive,inactive,inactive,inactive,–,inactive,inactive,inactive,inactive,inactive,–,inactive,-0.0593,inactive,–
Cc1cc(NS(=O)(=O)c2ccc(N)cc2)nc(C)n1,inactive,inactive,inactive,inactive,inactive,inactive,inactive,inactive,inactive,–,inactive,–,inactive,inactive,inactive,inactive,inactive,1.05,inactive,inactive
NS(=O)(=O)c1cc(-c2nn[nH]n2)c(NCc2cccs2)cc1Cl,inactive,inactive,inactive,inactive,inactive,inactive,inactive,inactive,inactive,inactive,inactive,inactive,inactive,inactive,inactive,–,13.3 µM (active),–,inactive,inactive
CC1=NN(c2cc(Cl)c(S(=O)(=O)O)cc2Cl)C(=O)C1N=Nc1ccc(S(=O)(=O)O)cc1 (stereo not drawn),inactive,61.1 µM (active),inactive,inactive,inactive,inactive,inactive,inactive,inactive,inactive,inactive,–,inactive,54.5 µM (active),inactive,48.6 µM (active),inactive,–,–,–
COC(=O)c1ccc(OC)cc1,inactive,inactive,inactive,inactive,–,inactive,inactive,inactive,inactive,inactive,inactive,inactive,inactive,inactive,inactive,–,inactive,–,–,–
CCCCCCCOC(=O)CCC,inactive,inactive,inactive,inactive,inactive,inactive,–,inactive,–,–,–,inactive,–,inactive,inactive,–,inactive,–,–,–
OCC(CBr)(CBr)CBr,inactive,inactive,inactive,34.2 µM (active),inactive,–,inactive,inactive,inactive,inactive,inactive,inactive,–,inactive,inactive,inactive,–,–,–,–
